Experimental data taken from PubChem BioAssay (EPA / NIEHS).
Values joined by “and” are separate entries in the source; they are usually repeats but may differ in a detail not shown here. Equal values may be shown once. Results filed as inconclusive are left out. A structure can be active in one record and inactive in another. Active and inactive are the calls of the source. The calls were made as follows: active = hit-call score of the fitted dose curve at least 0.9, where 1 is the maximum; inconclusive = response in the unintended direction; inactive = score below 0.9.

The compounds below were run against chimpanzee Androgen Receptor (AR), AR (gene 747460) (UniProt O97775) (assay: NVS_NR_cAR: NovaScreen (NVS) Nuclear Receptor Binding Assay for chimpanzee Androgen Receptor (AR) (AID 2283346);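 also: a loss of bound radioligand signal versus DMSO counts as binding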).
chimpanzee Androgen Receptor (AR), AR (gene 747460), sequence (O97775 whole entry, looked up): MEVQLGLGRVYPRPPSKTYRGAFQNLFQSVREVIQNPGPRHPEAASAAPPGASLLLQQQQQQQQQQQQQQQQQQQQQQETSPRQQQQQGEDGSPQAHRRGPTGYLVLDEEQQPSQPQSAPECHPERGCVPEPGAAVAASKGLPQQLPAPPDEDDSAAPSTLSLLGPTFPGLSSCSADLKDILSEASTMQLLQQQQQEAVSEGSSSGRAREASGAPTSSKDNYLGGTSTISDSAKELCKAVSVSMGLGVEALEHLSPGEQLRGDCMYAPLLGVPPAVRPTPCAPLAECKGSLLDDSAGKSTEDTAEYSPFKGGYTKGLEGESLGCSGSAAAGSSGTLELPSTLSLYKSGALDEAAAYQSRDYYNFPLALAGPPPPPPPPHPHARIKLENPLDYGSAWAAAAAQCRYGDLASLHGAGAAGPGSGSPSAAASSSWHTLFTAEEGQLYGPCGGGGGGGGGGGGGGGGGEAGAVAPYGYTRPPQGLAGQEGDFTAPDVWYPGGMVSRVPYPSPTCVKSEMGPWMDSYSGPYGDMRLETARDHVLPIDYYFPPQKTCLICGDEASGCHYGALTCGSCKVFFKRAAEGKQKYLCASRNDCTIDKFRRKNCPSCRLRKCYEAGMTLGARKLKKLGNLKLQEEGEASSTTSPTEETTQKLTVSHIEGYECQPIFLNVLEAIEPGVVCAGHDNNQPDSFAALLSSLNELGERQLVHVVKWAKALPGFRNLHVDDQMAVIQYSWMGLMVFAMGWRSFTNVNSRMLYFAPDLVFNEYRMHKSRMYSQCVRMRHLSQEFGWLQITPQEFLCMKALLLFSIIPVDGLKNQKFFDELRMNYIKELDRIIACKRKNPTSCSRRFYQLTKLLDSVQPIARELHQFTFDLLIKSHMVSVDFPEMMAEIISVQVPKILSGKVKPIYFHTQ
Procedure: NVS_NR_cAR is a biochemical, single-readout assay that uses extracted gene-proteins from Sf9/Sf21 in a cell-free assay. Measurements were taken 72 hours after chemical dosing in a 96-well plate.NVS_NR_cAR is one of one assay component(s) measured or calculated from the NVS_NR_cAR assay. It is designed to make measurements of radioligand binding, a form of binding reporter, as detected with scintillation counting signals by Lysate-based radiodetection technology.Data from the assay component NVS_NR_cAR was analyzed into 1 assay endpoint. This assay endpoint, NVS_NR_cAR, was analyzed in the positive analysis fitting direction relative to DMSO as the negative control and baseline of activity. Using a type of binding reporter, loss-of-signal activity can be used to understand changes in the binding as they relate to the gene AR. Furthermore, this assay endpoint can be referred to as a primary readout, because the performed assay has only produced 1 assay endpoint. To generalize the intended target to other relatable targets, this assay endpoint is annotated to the nuclear receptor intended target family, where the subfamily is steroidal.
Binding assays used specific radioligands (tritiated, iodinated) with non-radioactive competitive displacement ligands in agonist or antagonist protocols (as indicated) and various reference compounds and inhibitors to titrate specific binding to receptors and transporters. Most enzyme assays (CYPs, kinases, phosphatases, proteases, HDACs) used recombinant protein and specific substrates (fluorescence mostly, some colorimetric and radioactive) and inhibitors, followed by a biochemical separation of substrate and product. All assays for the biochemical HTS were initially run in duplicate at a single concentration (10 uM for CYP450 assays and 25 uM for all others). […] Each assay was run with positive and negative controls, and concurrent controls on every plate. The follow-up (secondary) screen tested active chemical-pairs in concentration series, as well as a few additional assays not tested in the primary screen, some selected negative inactives, and several cases re-run in the concentration series for confirmatory purposes.

Question: For `C[C@]12CC[C@@H]3c4ccc(O)cc4C[C@@H](CCCCCCCCCS(=O)CCCC(F)(F)C(F)(F)F)[C@H]3[C@@H]1CC[C@@H]2O` (some centres undefined), which outcome is on record?
Answer: inactive

Question: What about the AC50 of the same compound?
Answer: 15.5 µM (active)

Question: `S=C(S)NCCNC(=S)S.[Mn+2].[S-]C([S-])=NCCN=C([S-])[S-].[Zn+2]` was tested. Which AC50 did it give?
Answer: 12.5 µM (active)

Question: For `CSC(=O)c1cccc2nnsc12`, which AC50 is on record?
Answer: 1.02 µM (active)

Question: For `C=CCOC(Cn1ccnc1)c1ccc(Cl)cc1Cl` (centres undefined), which AC50 is on record?
Answer: 9.9 µM (active)

Question: `CCOC(=O)c1ccc(O)cc1` was tested. Which outcome did it give?
Answer: inactive

Question: For `C[C@]12C[C@H](O)[C@H]3[C@@H](CCC4=CC(=O)CC[C@@]43C)[C@@H]1CC[C@@H]2C(=O)CO`, which AC50 is on record?
Answer: 4.56 µM (active)

Question: For `N[C@@H](Cc1cc(I)c(Oc2ccc(O)c(I)c2)c(I)c1)C(=O)O`, which outcome is on record?
Answer: inactive

Question: Which AC50 does the source give for `O=C(c1ccc(O)cc1O)c1ccc(O)cc1O` here?
Answer: 2.73 µM (active)

Question: With `CC(C)(c1ccc(O)cc1)c1ccc(O)cc1` as the compound, how does the AC50 read?
Answer: 16.5 µM (active) and 17.8 µM (active) and 25.4 µM (active)

Question: With `CC(=O)S[C@@H]1CC2=CC(=O)CC[C@]2(C)[C@H]2CC[C@@]3(C)[C@@H](CC[C@@]34CCC(=O)O4)[C@H]12` as the compound, how does the AC50 read?
Answer: 6.35 nM (active) and 29.2 nM (active)

Question: With `Oc1ccc(C(c2ccc(O)cc2)C(Cl)(Cl)Cl)cc1` as the compound, how does the AC50 read?
Answer: 6.15 µM (active)

Question: How did the AC50 turn out when `C#C[C@]1(O)CC[C@H]2[C@@H]3CCC4=CC(=O)CC[C@@H]4[C@H]3CC[C@@]21CC` was run?
Answer: 2.29 nM (active) and 5.63 nM (active)

Question: For `CN(C)C(=O)Nc1ccc(Cl)c(Cl)c1`, which AC50 is on record?
Answer: 25 µM (active)
